{"source": "the supplement of paper PMC11732987", "about": "“Enantioselective OTUD7B fragment discovery through chemoproteomics screening and high-throughput optimisation” (Communications Chemistry, 2025)", "assay_in_all_cases": "log2 ratio of Biotin-Ahx-Ub-VS probe labelling (fragment/DMSO); higher = less target engagement (more negative = stronger competition), active = hit call of the paper (q ≤ 0.05, log2 ratio ≤ -1)", "conditions_in_all_cases": "compound concentration: 200 uM; treatment time: 3 h", "key": {"[1]": {"biological_target": "T1, OTUD6B (UniProt Q8N6M0)", "T1 sequence (whole entry)": "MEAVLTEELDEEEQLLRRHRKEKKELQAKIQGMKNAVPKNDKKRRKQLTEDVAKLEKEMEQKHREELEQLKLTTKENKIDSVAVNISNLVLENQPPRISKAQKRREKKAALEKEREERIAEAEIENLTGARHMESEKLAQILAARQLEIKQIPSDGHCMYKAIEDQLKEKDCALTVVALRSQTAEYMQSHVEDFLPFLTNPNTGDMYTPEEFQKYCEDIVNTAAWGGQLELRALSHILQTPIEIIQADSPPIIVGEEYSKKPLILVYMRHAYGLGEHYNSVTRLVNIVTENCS", "summary_of_the_method": "(§1)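 Lysate from HEK293T cells, 495 µg per sample in Tris/CHAPS/IGEPAL buffer with protease inhibitors, was treated for 3 h in triplicate with fragment at 200 µM or vehicle. Biotin-Ahx-Ub-VS was next added at 0.5 µM final for 1 h. The labelled DUBs were enriched with NeutrAvidin, digested with LysC and trypsin, and run by diaPASEF LC-MS/MS, with values given as average log2 fragment/vehicle ratios by unpaired t-test on global-median-normalised Spectronaut quantities of proteins with ≥2 unique peptides.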"}, "[2]": {"biological_target": "T2, OTUD7B (UniProt Q6GQQ9)", "T2 sequence (whole entry)": "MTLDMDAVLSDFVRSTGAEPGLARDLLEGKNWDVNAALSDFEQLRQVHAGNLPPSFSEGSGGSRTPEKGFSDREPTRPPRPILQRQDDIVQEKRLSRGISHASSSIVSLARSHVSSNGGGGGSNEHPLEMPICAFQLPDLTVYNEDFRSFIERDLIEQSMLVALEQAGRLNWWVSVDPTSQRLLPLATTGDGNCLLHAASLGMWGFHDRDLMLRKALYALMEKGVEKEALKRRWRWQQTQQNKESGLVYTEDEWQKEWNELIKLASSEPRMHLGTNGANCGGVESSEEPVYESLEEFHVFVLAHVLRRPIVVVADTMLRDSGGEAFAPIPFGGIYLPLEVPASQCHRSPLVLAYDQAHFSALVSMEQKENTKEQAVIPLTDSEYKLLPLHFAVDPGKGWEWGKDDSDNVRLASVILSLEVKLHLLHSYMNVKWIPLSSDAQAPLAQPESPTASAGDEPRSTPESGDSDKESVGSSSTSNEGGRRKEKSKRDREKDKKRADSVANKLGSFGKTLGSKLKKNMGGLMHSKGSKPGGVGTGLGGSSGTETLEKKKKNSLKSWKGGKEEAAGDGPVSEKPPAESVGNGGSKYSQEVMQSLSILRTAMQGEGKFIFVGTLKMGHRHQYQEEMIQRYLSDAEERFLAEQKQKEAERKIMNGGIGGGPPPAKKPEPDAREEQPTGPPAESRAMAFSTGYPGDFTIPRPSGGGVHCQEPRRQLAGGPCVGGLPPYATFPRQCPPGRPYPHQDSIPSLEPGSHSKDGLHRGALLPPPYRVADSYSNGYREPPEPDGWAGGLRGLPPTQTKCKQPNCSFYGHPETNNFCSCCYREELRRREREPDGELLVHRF", "summary_of_the_method": "as §1"}, "[3]": {"biological_target": "PRPF8 (UniProt Q6P2Q9)", "summary_of_the_method": "as §1"}, "[4]": {"biological_target": "T3, PSMD7 (UniProt P51665)", "T3 sequence (whole entry)": "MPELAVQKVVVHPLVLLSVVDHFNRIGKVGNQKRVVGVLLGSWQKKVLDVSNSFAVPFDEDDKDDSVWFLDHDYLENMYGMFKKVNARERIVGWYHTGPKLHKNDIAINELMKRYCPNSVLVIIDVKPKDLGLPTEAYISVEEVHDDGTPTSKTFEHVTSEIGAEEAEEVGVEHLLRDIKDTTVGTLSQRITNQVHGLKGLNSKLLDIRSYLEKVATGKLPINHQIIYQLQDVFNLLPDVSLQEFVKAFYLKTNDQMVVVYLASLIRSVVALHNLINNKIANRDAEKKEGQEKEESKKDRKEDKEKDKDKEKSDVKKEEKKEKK", "summary_of_the_method": "as §1"}, "[5]": {"biological_target": "UCHL1 (UniProt P09936)", "sequence (P09936 whole entry, looked up)": "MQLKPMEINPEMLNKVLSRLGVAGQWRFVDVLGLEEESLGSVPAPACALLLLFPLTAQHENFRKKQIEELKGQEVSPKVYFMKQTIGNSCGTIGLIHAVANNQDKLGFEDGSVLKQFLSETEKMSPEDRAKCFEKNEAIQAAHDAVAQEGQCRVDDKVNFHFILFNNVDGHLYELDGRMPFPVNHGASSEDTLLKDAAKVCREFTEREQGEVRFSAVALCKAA", "summary_of_the_method": "as §1"}, "[6]": {"biological_target": "T4, UCHL3 (UniProt P15374)", "T4 sequence (whole entry)": "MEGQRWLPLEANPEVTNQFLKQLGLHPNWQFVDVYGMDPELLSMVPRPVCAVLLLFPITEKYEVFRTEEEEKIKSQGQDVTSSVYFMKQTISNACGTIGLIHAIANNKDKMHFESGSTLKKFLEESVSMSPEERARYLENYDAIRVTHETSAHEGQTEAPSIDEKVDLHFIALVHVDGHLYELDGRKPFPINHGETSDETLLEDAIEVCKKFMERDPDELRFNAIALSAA", "summary_of_the_method": "as §1"}, "[7]": {"biological_target": "T5, UCHL5 (UniProt Q9Y5K5)", "T5 sequence (whole entry)": "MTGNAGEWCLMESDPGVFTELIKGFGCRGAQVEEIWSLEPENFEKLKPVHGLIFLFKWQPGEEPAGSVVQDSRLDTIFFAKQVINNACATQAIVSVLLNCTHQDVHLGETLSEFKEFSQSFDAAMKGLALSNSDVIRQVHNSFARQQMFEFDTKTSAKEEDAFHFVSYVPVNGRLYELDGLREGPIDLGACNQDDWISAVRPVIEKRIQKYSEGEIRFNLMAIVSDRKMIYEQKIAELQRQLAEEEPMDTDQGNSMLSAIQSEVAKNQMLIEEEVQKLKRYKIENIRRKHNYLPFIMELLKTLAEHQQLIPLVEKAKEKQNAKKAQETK", "summary_of_the_method": "as §1"}, "[8]": {"biological_target": "USP10 (UniProt Q14694)", "sequence (Q14694 whole entry)": "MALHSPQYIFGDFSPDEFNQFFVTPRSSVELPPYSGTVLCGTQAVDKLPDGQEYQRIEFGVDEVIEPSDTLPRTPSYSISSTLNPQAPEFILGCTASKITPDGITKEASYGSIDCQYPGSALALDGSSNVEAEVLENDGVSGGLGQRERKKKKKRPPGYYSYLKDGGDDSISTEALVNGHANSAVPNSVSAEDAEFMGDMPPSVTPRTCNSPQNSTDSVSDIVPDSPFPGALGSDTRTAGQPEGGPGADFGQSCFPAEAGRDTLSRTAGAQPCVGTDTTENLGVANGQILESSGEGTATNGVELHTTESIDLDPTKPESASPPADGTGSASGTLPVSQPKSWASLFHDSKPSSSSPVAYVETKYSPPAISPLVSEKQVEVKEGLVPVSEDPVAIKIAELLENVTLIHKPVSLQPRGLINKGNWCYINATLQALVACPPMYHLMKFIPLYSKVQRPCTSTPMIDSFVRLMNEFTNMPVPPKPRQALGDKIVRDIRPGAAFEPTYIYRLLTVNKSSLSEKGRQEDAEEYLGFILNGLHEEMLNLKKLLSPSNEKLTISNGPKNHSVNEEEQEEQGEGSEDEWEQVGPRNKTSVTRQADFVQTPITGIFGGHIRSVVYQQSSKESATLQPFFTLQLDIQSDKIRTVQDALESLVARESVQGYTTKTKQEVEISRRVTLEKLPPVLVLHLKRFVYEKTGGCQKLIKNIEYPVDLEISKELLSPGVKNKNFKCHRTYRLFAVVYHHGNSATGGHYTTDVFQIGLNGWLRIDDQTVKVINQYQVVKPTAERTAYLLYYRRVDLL", "summary_of_the_method": "as §1"}, "[9]": {"biological_target": "T6, USP15 (UniProt Q9Y4E8)", "T6 sequence (whole entry)": "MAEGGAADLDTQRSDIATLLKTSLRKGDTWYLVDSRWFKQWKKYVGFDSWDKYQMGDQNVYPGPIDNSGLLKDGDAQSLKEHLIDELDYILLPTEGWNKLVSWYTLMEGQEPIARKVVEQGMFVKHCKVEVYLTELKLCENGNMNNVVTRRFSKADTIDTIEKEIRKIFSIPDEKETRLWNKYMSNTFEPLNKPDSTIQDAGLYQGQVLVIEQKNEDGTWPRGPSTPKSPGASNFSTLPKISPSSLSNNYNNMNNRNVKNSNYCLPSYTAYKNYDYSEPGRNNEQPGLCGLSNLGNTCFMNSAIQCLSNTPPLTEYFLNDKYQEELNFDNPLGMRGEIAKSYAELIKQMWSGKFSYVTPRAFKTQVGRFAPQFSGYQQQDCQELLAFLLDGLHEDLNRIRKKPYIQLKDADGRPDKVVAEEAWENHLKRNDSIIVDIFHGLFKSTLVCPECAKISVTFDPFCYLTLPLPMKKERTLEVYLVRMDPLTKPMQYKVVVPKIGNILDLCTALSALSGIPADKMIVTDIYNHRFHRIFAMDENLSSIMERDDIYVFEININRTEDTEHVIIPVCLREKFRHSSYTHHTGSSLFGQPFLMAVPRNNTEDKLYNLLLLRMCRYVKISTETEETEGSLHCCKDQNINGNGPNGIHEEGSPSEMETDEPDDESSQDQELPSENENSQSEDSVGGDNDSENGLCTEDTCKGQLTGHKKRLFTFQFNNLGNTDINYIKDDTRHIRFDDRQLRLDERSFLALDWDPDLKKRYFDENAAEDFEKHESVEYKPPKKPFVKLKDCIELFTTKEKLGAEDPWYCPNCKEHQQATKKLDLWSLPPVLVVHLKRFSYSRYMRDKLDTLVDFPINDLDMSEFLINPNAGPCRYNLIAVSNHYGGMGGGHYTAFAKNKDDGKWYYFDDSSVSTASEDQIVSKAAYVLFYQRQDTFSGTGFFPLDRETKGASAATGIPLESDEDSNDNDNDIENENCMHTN", "summary_of_the_method": "as §1"}, "[10]": {"biological_target": "USP16 (UniProt Q9Y5T5)", "sequence (Q9Y5T5 whole entry, looked up)": "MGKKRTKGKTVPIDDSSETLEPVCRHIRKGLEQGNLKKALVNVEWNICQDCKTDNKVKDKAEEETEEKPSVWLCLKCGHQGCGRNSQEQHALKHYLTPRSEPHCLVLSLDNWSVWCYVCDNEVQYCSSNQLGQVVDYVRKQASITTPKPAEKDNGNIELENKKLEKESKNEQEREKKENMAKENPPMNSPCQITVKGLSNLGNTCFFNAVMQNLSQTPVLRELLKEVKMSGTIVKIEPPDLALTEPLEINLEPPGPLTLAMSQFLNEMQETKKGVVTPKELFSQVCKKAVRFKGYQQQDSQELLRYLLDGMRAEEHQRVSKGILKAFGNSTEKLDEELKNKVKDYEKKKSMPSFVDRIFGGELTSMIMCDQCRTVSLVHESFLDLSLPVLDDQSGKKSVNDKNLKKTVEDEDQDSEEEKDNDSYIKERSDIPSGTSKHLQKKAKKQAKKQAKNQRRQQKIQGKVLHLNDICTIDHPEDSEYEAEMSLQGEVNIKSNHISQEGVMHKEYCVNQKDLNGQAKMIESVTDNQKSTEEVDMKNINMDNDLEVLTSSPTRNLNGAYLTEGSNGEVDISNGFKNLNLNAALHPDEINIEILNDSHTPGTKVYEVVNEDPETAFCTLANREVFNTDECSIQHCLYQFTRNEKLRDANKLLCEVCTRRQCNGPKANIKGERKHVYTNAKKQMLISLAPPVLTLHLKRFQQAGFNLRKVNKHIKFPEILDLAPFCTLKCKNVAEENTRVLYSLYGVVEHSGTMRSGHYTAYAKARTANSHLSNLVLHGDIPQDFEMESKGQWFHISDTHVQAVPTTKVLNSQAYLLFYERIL", "summary_of_the_method": "as §1"}}, "note": "Values without a mark were called inactive."}
{"smiles": "O=C(CCl)N1CCC2(CCC(O)CC2)CC1", "values": [{"measurement": "log2 ratio of Biotin-Ahx-Ub-VS probe labelling", "setting": "[1]", "result": -0.306}, {"measurement": "log2 ratio of Biotin-Ahx-Ub-VS probe labelling", "setting": "[2]", "result": -0.236}, {"measurement": "log2 ratio of Biotin-Ahx-Ub-VS probe labelling", "setting": "[3]", "result": -0.102}, {"measurement": "log2 ratio of Biotin-Ahx-Ub-VS probe labelling", "setting": "[4]", "result": -0.109}, {"measurement": "log2 ratio of Biotin-Ahx-Ub-VS probe labelling", "setting": "[5]", "result": "-1.76 (active)"}, {"measurement": "log2 ratio of Biotin-Ahx-Ub-VS probe labelling", "setting": "[6]", "result": 0.404}, {"measurement": "log2 ratio of Biotin-Ahx-Ub-VS probe labelling", "setting": "[7]", "result": -0.157}, {"measurement": "log2 ratio of Biotin-Ahx-Ub-VS probe labelling", "setting": "[8]", "result": -0.17}, {"measurement": "log2 ratio of Biotin-Ahx-Ub-VS probe labelling", "setting": "[9]", "result": -0.243}, {"measurement": "log2 ratio of Biotin-Ahx-Ub-VS probe labelling", "setting": "[10]", "result": 0.0341}]}
